# Only a selection was taken, and hits are over-represented in it overall.
# LmPK inh: qHTS Assay for Inhibitors of Leishmania Mexicana Pyruvate Kinase (LmPK); Q27686; purified LmPK, Kinase-Glo ATP luminescence, 1 h; Potency, µM (highest dose often 57.5 µM), usual class: inhibitors; 0.37% of 290,000 active; AID 1721, 2009
#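 0.1 nM LmPK, 0.5 mM PEP, 0.1 mM ADP; 50 mM imidazole pH 7.2, 7 mM MgCl2, 50 mM KCl; 1 h RT. Kinase-Glo luminescence readout, normalized to no-enzyme (full inhibition) and uninhibited wells.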
# TbPYK inhibitor: qHTS of Trypanosoma Brucei Inhibitors; pyruvate kinase (Trypanosoma brucei), Q57TT1; TbPYK enzyme, Kinase-Glo Plus ATP luminescence, 45 min; Potency, µM (highest dose often 76.8 µM), usual class: inhibitors; 0.12% of 410,000 active; also: nearly all actives have a fitted effect of over 50% in size
#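 ADP (130 uM final) triggers the TbPYK reaction after compound addition; incubation is 45 min at room temperature. Kinase-Glo Plus is then added and luminescence imaged. Normalized data are fitted to concentration-effect curves.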
# RE007 growth inh: qHTS Assay for Inhibitors of the HIV-1 protein Vpr | S. pombe RE007 Vpr strain, BacTiter-Glo ATP luminescence, 24 h | Potency, µM (doses to about 92.2 µM), hits mostly inhibitors | 0.21% of 360,000 active; active = well fitted falling curve with a large enough effect; inconclusive = small, poorly fitted or top-dose-only effect; inactive = no such curve, though single readings can be large or run the other way; also: nearly all actives have a fitted effect of over 50% in size
#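 Fission yeast strain RE007, carrying one chromosomally integrated HIV-1 vpr copy, was seeded at OD 0.01 in PMG+AL medium with 23 nL pinned compound. After 24 h at 30 °C and 99% humidity, viability was read by BacTiter-Glo luminescence.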
# Cycloheximide cs: Cycloheximide Counterscreen for Small Molecule Inhibitors of Shiga Toxin; AID 2314, 2010; cell reporter, cycloheximide protein synthesis inhibition counterscreen; 12% of 300,000 active; max response, %; in the data active = max response mostly above about 13%, no sharp cut-off; inactive = mostly below about 14%; also: read at 38.3 µM for the half of the compounds with a filed dose
# Shiga inhibitor: A qHTS for Small Molecule Inhibitors of Shiga Toxin; Vero cells, Shiga toxin protein synthesis inhibition reporter; inhibition, % at 38.7 µM; 9.2% of 290,000 active; AID 2315, 2010; in the data active = inhibition mostly above about 28%, no sharp cut-off; inactive = mostly below about 43%
# Giardia FBPA inh-1: qHTS Assay for Inhibitors of Fructose-1,6-bisphosphate Aldolase from Giardia Lamblia; 0.71% of 290,000 active; Potency, µM (titrated, usually from 59.6 µM), usual class: inhibitors; purified Giardia FBPA; AID 2451, 2010; also: nearly all actives have a fitted effect of over 55% in size
# Target sequence (A8B2U2 whole entry, looked up): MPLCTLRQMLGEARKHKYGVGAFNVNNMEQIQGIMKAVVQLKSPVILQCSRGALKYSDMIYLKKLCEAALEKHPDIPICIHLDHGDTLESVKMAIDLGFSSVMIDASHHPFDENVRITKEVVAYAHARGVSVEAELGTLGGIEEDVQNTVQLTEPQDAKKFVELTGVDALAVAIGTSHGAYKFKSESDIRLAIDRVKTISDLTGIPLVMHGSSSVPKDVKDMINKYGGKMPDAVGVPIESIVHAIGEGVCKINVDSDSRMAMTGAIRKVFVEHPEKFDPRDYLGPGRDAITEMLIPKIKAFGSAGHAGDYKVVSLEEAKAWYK
#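 40 nM FBPA preincubated 10 min at RT with compound (up to 57.5 uM final), then substrate plus GAPDH/TPI/NAD/arsenate coupling and diaphorase/resazurin added. Fluorescence read after 20 min at RT, 525/598 nm.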
# Giardia growth: qHTS Assay for Inhibitors of Fructose-1,6-bisphosphate Aldolase from Giardia Lamblia: Giardia lamblia growth inhibition; shares compounds with Giardia FBPA inh-1; Giardia lamblia trophozoite growth inhibition; Potency, µM (titrated, usually from 57.5 µM), most hits filed as inhibitors; 5% of 1,500 active; AID 2785, 2010;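 also: trophozoites exposed to compound for 48 h at 37 °C; nearly all actives have a fitted effect of over 70% in size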
# Mammalian tox: qHTS Assay for Inhibitors of Fructose-1,6-bisphosphate Aldolase from Giardia Lamblia: Mammalian cellular toxicity; shares compounds with Giardia FBPA inh-1; mammalian cell viability counter-screen, qHTS; Potency, µM (top dose mostly 57.5 µM), most hits filed as inhibitors; 4% of 1,500 active; AID 2786, 2010;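 also: Chinese hamster ovary cells used as mammalian cytotoxicity surrogate; viability measured as cellular ATP by luminescence; compound exposure lasted 48 h before reading; nearly all actives have a fitted effect of over 60% in size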
# Giardia FBPA inh-2: qHTS Assay for Inhibitors of Fructose-1,6-bisphosphate Aldolase from Giardia Lamblia: Primary screen confirmation; shares compounds with Giardia FBPA inh-1; purified Giardia aldolase enzyme activity, qHTS; Potency, µM (series often up to 57.5 µM), hits mostly inhibitors; 5% of 1,500 active; AID 2787, 2010; also: nearly all actives have a fitted effect of over 45% in size
# Rabbit FBPA inh: qHTS Assay for Inhibitors of Fructose-1,6-bisphosphate Aldolase from Giardia Lamblia: Rabbit FBPA Selectivity. Potency, µM (series often up to 57.5 µM), hits mostly inhibitors. AID 2794, 2010. 4% of 1,500 active. shares compounds with Giardia FBPA inh-1. Rabbit muscle FBPA enzyme inhibition, selectivity counter-screen; also: nearly all actives have a fitted effect of over 60% in size
# Target sequence (P00883 whole entry, looked up): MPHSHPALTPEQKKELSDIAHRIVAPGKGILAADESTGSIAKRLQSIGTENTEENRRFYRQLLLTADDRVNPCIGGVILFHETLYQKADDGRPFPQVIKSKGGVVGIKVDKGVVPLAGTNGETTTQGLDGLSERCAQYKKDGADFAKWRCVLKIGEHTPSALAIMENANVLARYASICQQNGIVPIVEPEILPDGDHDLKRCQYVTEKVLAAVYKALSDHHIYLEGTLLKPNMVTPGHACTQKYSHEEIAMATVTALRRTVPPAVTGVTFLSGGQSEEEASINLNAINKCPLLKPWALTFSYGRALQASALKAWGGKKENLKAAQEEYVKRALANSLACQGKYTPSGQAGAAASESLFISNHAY
# GAPDH counter: qHTS Assay for Inhibitors of Fructose-1,6-bisphosphate Aldolase from Giardia Lamblia: Coupling assay counterscreen confirmation | shares compounds with Giardia FBPA inh-1 | GAPDH coupling enzyme counterscreen, biochemical, qHTS | Potency, µM (doses to about 57.5 µM), usual class: inhibitors | 6% of 1,500 active | AID 2795, 2010; also: nearly all actives have a fitted effect of over 55% in size
# Hits are given with their value; – = inactive; ? = inconclusive; · = no result given; ! = not confirmed by another sample; [ ] = remark or other dose. Unless noted, calls follow the shape of the dose curve; as a rule, active = well fitted curve in the direction sought with a large enough effect; inconclusive = small, poorly fitted or top-dose-only effect, or another doubt; inactive = no such curve, though single readings can be large; an effect the other way counts as inactive or inconclusive.
SMILES,LmPK inh,TbPYK inhibitor,RE007 growth inh,Cycloheximide cs,Shiga inhibitor,Giardia FBPA inh-1,Giardia growth,Mammalian tox,Giardia FBPA inh-2,Rabbit FBPA inh,GAPDH counter
Oc1[nH]c2ccccc2c1N=NC(=S)N1CCOCC1,22µM,?,–,16,–,18µM,–[10.4 µM],40µM,–,–,–
Cc1ccc(OCCOCCN2CCN(C)CC2)c(C(C)(C)C)c1,–,–,–,–,–,13µM,–,–,–,–,–
CCOc1ccc(NC(=O)CS(=O)(=O)Cc2nc(-c3ccc(C)cc3)oc2C)cc1,·,–,·,·,·,·,·,·,·,·,·
COc1cc(OC)c(OC)cc1CN1CCCC(C(=O)N2CCCC2)C1 (stereo not given),–,–,–,–,–,28.2µM,–,–,–,–,–
O=C(Nc1nnc(-c2cccs2)o1)c1ccc(S(=O)(=O)N2CCOCC2)cc1,–,–,–,–,–,14µM,–[10.4 µM],–,–,–,–
CCOc1cc(C(=O)NC(=S)Nc2cccnc2)cc(OCC)c1OCC,–,–,–,–,–,11µM,–[10.4 µM],–,–,–,–
COc1cc(C(=O)NC(=S)Nc2ccc(Cl)cn2)cc(OC)c1OC,–,–,–,–,–,10µM,–,–,–,–,–
Cc1ccc(-c2n[nH]c(=S)n2/N=C/c2c(C)[nH]n(-c3ccccc3)c2=O)cc1,–[11.5 µM],?,–,–,–,10µM,–,–,?,–,–
O=C1N=C(N2CCOCC2)S/C1=C\c1ccncc1,–,–,–,–,–,–,·,·,·,·,·
Cc1cc(Cl)c(OCCOCCN2CCN(C)CC2)c(Br)c1,–,–,–,–,·,22µM,–[10.4 µM],–,–,–,–
S=C(Nc1ccccc1)Nc1nccs1,–,–,·,29,99,0.63µM!,–,20µM,–,–,–
CNC(=S)N/N=C/c1ccc(-c2ccc(C(=O)O)cc2)o1,14.1µM,–,?,23.0,56.5,17.7µM,–[10.4 µM],–,–,–,–
CC1CN(CCOCCOc2ccccc2-c2ccccc2)CC(C)O1 (stereo not given),–,–,–,–,·,11µM,–[10.4 µM],–,–,–,–
COC(=O)c1ccc(N2CCN(CC(=O)c3ccc(C)cc3)CC2)c([N+](=O)[O-])c1,·,–,–,·,·,·,·,·,·,·,·
COc1cccc(C(=O)Nc2cc(OC)ccc2NC(=O)c2ccco2)c1,–,–,–,–,–,·,·,·,·,·,·
CC1CN(CCCCN2C(=O)c3ccccc3C2=O)CC(C)O1 (stereo not given),–,–,–,–,–,22µM,?,–,–,–,–
Cc1cc(C)nc(N2N=C(C(F)(F)F)CC2=O)n1,–,–,–,–,–,11µM,–,–,–,–,–
COCC(=O)N/N=C/c1c(C)[nH]n(-c2ccccc2)c1=O,–,–,–,–,–,7.1µM,–,–,–,–,–
COc1ccc(C(=O)NC(=S)Nc2cccnc2)cc1Cl,–,–,–,–,–,10µM,–[10.4 µM],–,–,–,–
CCN1CCN(C(c2cccc(F)c2)c2c(O)cc(C)n(Cc3ccco3)c2=O)CC1 (stereo not given),·,–,·,·,·,·,·,·,·,·,·
CNc1cccccc1=S,–,–,–,–,–,10µM,–,–,?,?,32µM
O=C(O)c1ccc(/C=N/Nc2ncc(C(F)(F)F)cc2Cl)cc1,–,–,–,–,–,–,·,·,·,·,·
COc1ccc(C2C(=O)N(C3CCCCCC3)CC(=O)N2Cc2ccccc2)cc1 (stereo not given),·,–,·,·,·,·,·,·,·,·,·
COc1ncccc1-c1cnc2cccnn12,·,–,–,·,·,·,·,·,·,·,·
Cc1ccc(C)c(OCCOCCN2CC(C)OC(C)C2)c1C (stereo not given),–,–,–,–,–,18µM,–[10.4 µM],–,–,–,–
SMILES,LmPK inh,TbPYK inhibitor,RE007 growth inh,Cycloheximide cs,Shiga inhibitor,Giardia FBPA inh-1,Giardia growth,Mammalian tox,Giardia FBPA inh-2,Rabbit FBPA inh,GAPDH counter
Cc1cccc(C)c1NC(=S)/N=C/N(C)C,–,–,–,–,–,–,·,·,·,·,·
Cc1ccc(C(=O)Nc2nnc(S(=O)(=O)N3c4ccccc4CC3C)s2)cc1 (stereo not given),·,–,·,·,·,·,·,·,·,·,·
CC(=O)N1CCN(C(=S)NC(=O)c2c(-c3ccccc3Cl)noc2C)CC1,–,–,–,–,–,15.8µM,–[10.4 µM],–,–,–,–
CCc1ccccc1N(C)C(=O)Cn1cnc2sc(C)c(S(=O)(=O)N3CCC(C)CC3)c2c1=O,·,–,·,·,·,·,·,·,·,·,·
CC(=O)C(C(C)=O)c1c(Cl)c(O)c(O)c2c(C(=O)c3ccccc3)coc12,11µM,?,–,–,–,18µM,–,–,?,–,–
O=C(OCC1CCCO1)c1ccc2c(c1)N(Cc1cccc(Cl)c1)C(=O)c1ccccc1S2(=O)=O (stereo not given),·,–,·,·,·,·,·,·,·,·,·
C/C(=N\NC(=O)C1CCCC1)c1ccc(Cl)c(Cl)c1,–,–,–,–,–,·,·,·,·,·,·
O=C(N/N=C1\CCCc2ccccc21)c1ccc([N+](=O)[O-])cc1,–,–,–,–,–,–,·,·,·,·,·
COc1cccc2sc(N3CCN(C(=O)CS(=O)(=O)c4ccc(Cl)cc4)CC3)nc12,·,–,·,·,·,·,·,·,·,·,·
Clc1ccc2c(c1)-n1cc(-c3ccccc3)nc1CO2,·,–,·,·,·,·,·,·,·,·,·
Cc1ccc(C)c(N2CCN(C3=C(c4ccccc4)C(=O)c4ccccc43)CC2)c1,·,–,·,·,·,·,·,·,·,·,·
CCC1CCC2(CC1)NNC(=S)NN2,–,–,–,–,–,13µM,–[10.4 µM],–,–,–,–
Nc1nc(N2CCOCC2)nc(N(c2ccccc2)c2ccccc2)n1,–,–,–,–,–,–,·,·,·,·,·
C=CCc1cc(C)ccc1OCCOCCN1CCN(C)CC1,–,–,–,–,–,16µM,–,–,–,–,–
NCCC(=O)N[C@@H](Cc1cnc[nH]1)C(=O)O,·,·,·,·,·,–,·,·,·,·,·
CCCNC(=O)c1csc(Nc2cccc3ccccc23)n1,–,–,–,–,·,–,·,·,·,·,·
